# Screening data (PubChem BioAssay)
# Most compounds without a hit are left out; they make up all but 3.5% or so of the library.
# MITF inh: blocks human microphthalmia-associated transcription factor; O75030; inhibition, % at 2.6 µM; 0.91% of 650,000 active; AlphaScreen MITF homodimerization, bead proximity signal; in the data active means inhibition above about 50%;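 further: 0% = vehicle wells with protein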
# GPR151 activ: activates the human receptor GPR151. Q8TDV0. PathHunter beta-arrestin GPR151 cells, luminescence. activation, % at 11.2 µM. 1% of 650,000 active. AID 1508602; in the data active means activation above about 4.9%;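 further: 0% = median of compound wells and 100% = cells with positive control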
# Target sequence (Q8TDV0 whole entry, looked up): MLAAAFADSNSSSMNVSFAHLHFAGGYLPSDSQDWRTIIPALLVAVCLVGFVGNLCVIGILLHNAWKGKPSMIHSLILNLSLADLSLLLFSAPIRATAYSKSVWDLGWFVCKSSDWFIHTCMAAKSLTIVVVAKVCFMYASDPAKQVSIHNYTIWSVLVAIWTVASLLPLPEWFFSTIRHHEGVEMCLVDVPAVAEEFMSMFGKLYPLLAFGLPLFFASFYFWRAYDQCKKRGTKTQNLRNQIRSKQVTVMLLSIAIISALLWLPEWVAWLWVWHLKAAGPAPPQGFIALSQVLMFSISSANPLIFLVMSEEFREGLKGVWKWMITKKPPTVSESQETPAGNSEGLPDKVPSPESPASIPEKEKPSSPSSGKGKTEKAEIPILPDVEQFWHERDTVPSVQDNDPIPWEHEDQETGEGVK
# TEAD-YAP inh: TEAD-YAP interaction inhibition; inhibition, % at 9.12 µM; 1.4% of 640,000 active; HEK-TIYL cells, TEAD-Gal4/YAP UAS-luciferase luminescence; in the data active means inhibition above about 32%;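 further: 0% = median of test compound wells and 100% = reference inhibitor wells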
# FBW7 activator: activators of human E3 ligase FBW7. AlphaScreen FBW7–phospho-cyclin E peptide binding, activator screen. 0.13% of 650,000 active. Q969H0. normalized activity (activation), % at 26.1 µM. AID 1259310; in the data active means normalized activity above about 1.9%;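 further: purified mutant Fbw7 with reduced substrate affinity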
# GPR151 confirm: confirmation of human GPR151 activators. 6,700 tested, under 10 active. GPR151 PathHunter beta-arrestin cells, luminescence, 90 min; % of EA-reagent control over plate median. shares compounds with GPR151 activ. activation, % at 11.2 µM. AID 1508609;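 active means mean percent activation across replicates above the confirmation screen cutoff of 4.91%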
# GPR119 counter: activates human GPR119 in a GPR151 counter-screen; AID 1508611; shares compounds with GPR151 activ; activation, % at 11.2 µM; GPR119 PathHunter beta-arrestin cells, luminescence, 90 min; 0 = compound-well median, 100 = enzyme-acceptor control; 0.3% of 6,700 active;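 active means mean percent activation in the counterscreen above 29.09%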;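 further: counterscreen on off-target GPR119 to flag nonselective hits from the GPR151 activator screen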
# Starred values were filed as active, the others as inactive; / = not tested or not shown; ! = not confirmed by another sample.
SMILES,MITF inh,GPR151 activ,TEAD-YAP inh,FBW7 activator,GPR151 confirm,GPR119 counter
Cc1cccc(Nc2ncnc3c2cnn3-c2cccc(C)c2)c1,10,0,-27,0,/,/
Cc1ccc(NC(C)C(=O)N/N=C/c2ccco2)cc1 (stereo not given),-2,-2,3,0,/,/
Cc1nc(C(=O)N2CCC(C3(C)NC(=O)N(Cc4ccc(F)cc4)C3=O)CC2)cs1 (stereo not given),8,0,-2,0,/,/
COc1cc(C(=O)NCc2cc(-c3ccccc3)on2)cc(OC)c1OC,0,6.2*,-2,0,-1,-17
CCc1cc2c(SCC(=O)c3ccccc3)ncnc2s1,6,-1,-45,0,/,/
Cc1ccc(C(=O)CC(=O)C(=O)Nc2ncccc2O)c(C)c1,-24,8.3*,5,-1,0,9
COc1cccc(/C=N/NC(=O)c2ccc(-n3c(C)ccc3C)cc2O)c1O,64*,5.4*,-32,-1,-1,-11
CCC(=O)C1=C(c2ccc(F)cc2)N(C(=O)CC)n2c(C)nnc2S1,7,-2,24,-1,/,/
COc1ccc(-c2nc3c(c4c2C[C@H](c2ccccc2)OC4)CN(C(=O)N[C@@H](C)C(=O)OC(C)C)CC3)c(C)c1,-12,6.2*,/,0,0,3
CCNc1nc(NCCN2CCOCC2)c2ncn(-c3ccsc3)c2n1,0,6.5*,33*,0,-2,-10
Cc1cc(C)cc(NC(=O)c2cc(S(=O)(=O)N3CCCCCC3)ccc2F)c1,-10,-2,-11,0,/,/
O=C1N=C(N2CCCC2)S/C1=C\c1cn[nH]c1-c1ccccc1,0,7.6*,4,0,0,5
COc1cc(OC)nc(Oc2cccc(C)c2/C=N/NC(=O)c2ccccn2)n1,14,6.0*,-45,0,-1,-11
CC(=O)Nc1c2c(nn1-c1ccc(Cl)cc1)CS(=O)(=O)C2,14,7.8*,-3,1,0,-1
COc1ccc(/C=C2\SC(=O)N(CC(=O)N3CCOCC3)C2=O)cc1OC,-11,3,-8,0,/,/
CC(C)CC(=O)N1CCC(C2(CCc3ccccc3)NC(=O)N(CCN(C)C)C2=O)CC1 (stereo not given),3,-1,9,0,/,/
O=C(Nc1ccc2[nH]ncc2c1)[C@H]1CCCN1C(=O)C(O)c1ccc(Cl)cc1 (stereo not given in full),5,-1,-1,0,/,/
Cc1cccc(CNC2CCN(c3ccc(C(=O)N4CCCC(O)C4)cc3)CC2)n1 (stereo not given),6,6.7*,-8,0,0,0
CC(C)n1c2ccccc2c2n[nH]c(=S)nc21,-14,6.7*,-4,0,0,-1
CC1=C(C#N)C(c2ccc(C(C)C)cc2)C(C#N)=C(C)N1,-3,9.9*,4,0,0,11
Cc1ccc(CNc2ncc(-c3ccccc3)n2C)cc1,26,0,-5,0,/,/
CCc1ccc(C2=CC(c3cccc(OC)c3)n3ncnc3N2)cc1 (stereo not given),14,-2,30,0,/,/
CC1CCN(c2nc(N3CCOCC3)nc(N3CCOCC3)n2)CC1,8,8.9*,8,0,0,-2
OC(CNCCCN1CCOCC1)COC(c1ccc(F)cc1)c1ccc(F)cc1 (stereo not given),36,-1,-1,0,/,/
COc1ccc(/C=C2\C(=O)N(c3ccc(Cl)c(C(=O)O)c3)N=C2C)cc1OC,2,5.7*,-6,0,0,11
SMILES,MITF inh,GPR151 activ,TEAD-YAP inh,FBW7 activator,GPR151 confirm,GPR119 counter
CCOc1ccc(/C=C(\C#N)c2[nH]nc(N)c2C#N)cc1OC,5,5.6*,-12,0,0,-7
COc1ccc(OC)c(CNCc2ccco2)c1,4,1,4,0,/,/
COCCn1c(C)cc(/C=C2\C(=O)NC(=O)N(Cc3ccco3)C2=O)c1C,29,0,-6,0,/,/
COc1ccccc1Cn1nccc1N,8,2,2,0,/,/
COc1cc(Nc2ccc(-c3cccc(C=O)c3)cn2)cc(OC)c1OC,13,0,4,0,/,/
Nc1c(C(F)(F)F)cc(C(F)(F)F)cc1C(F)(F)F,-1,-2,-4,0,/,/
Cc1cc(CC(=N)N)c(C)cc1CC(=N)N,6,5.4*,-5,0,-1,-12
Cc1ccc(CNC(=O)c2cc3c(s2)CS(=O)(=O)C3)cc1,-6,5.7*,-15,0,0,10
COc1ccc(-c2noc(N3CCC(C(=O)Nc4cc(Cl)ccc4OC)CC3)n2)cc1,4,2,3,0,/,/
CCN1CCN(C(=O)C(CC(C)C)N2Cc3ccccc3C2=O)CC1 (stereo not given),1,5.5*,-5,0,0,-2
CN(CC(=O)N(Cc1ccccc1)C(C)(C)C)S(=O)(=O)c1ccc(Cl)cc1,7,0,-2,0,/,/
CCCOc1ccc(-c2ccc(C(=O)O)cc2)cc1,8,6.3*,-23,0,0,2
O=C(CN1C(=O)COc2cc(S(=O)(=O)N3CCCC3)ccc21)NC1CCCCCCC1,0,7.1*,7,0,0,-9
COC(=O)c1c(NC(=O)c2ccc(C)cc2)sc2c1CCCC2,1,6.5*,4,0,0,14
Cc1ccc(C(=O)/C=C/c2ccc(Br)cc2)o1,8,0,1,0,/,/
c1ccc(-c2ccccc2OCCOCCN2CCCC2)cc1,21,0,-1,0,/,/
COc1cccc(-c2cc(C(=O)NCCCn3ccnc3)c3ccccc3n2)c1,3,7.2*,8,0,2,13
O=C1[C@H]2[C@H]3[C@H](O)[C@H](O)C/C(=N\OCc4ccccc4)[C@H]3CC[C@H]2C(=O)N1C1CCCCC1,2,5.8*,/,1,2,21
OCC1(CCc2ccccc2)CCN(Cc2cnc(N3CCCC3)s2)CC1,6,6.6*,-3,0,-1,-15
O=C1C2C3C=CC(C3)C2C(=O)N1Nc1c(Cl)cc(Cl)cc1Cl (stereo not given),1,6.6*,2,0,2,5
O=c1c(NC2CC2)c(N2CCN(c3ccc4cccc(-c5ccccc5F)c4n3)CC2)c1=O,3,5.3*,60*,0,1,31*
O=C(Nc1ccc(Cl)cc1)C1CC(c2ccccc2O)=NO1 (stereo not given),-4,5.5*,-11,0,-1,-17
O=C(C(c1ccccc1)c1ccccc1)N1CCN(CCCc2ccccc2)CC1,38,-1,-16,0,/,/
Cc1ccc(O)c(NC(=O)c2cc3ncc(Br)cn3n2)c1,13,-1,-10,1,/,/
C=CCn1c(CNC(=O)c2ccco2)nnc1SCC(=O)Nc1cccc(F)c1,3,7.3*,2,0,1,1
CC(C)(CO)CN1CCCC(C(=O)Nc2cccc(-c3ccc(F)cc3)c2)C1 (stereo not given),-18,6.2*,-5,1,-1,-15
COc1cc(N/C=C(/C#N)C(N)=S)c(OC)cc1Cl,2,0,-7,0,/,/
